Test results as given in ChEMBL document CHEMBL2218924, “A broad activity screen in support of a chemogenomic map for kinase signalling research and drug discovery” (Biochem J, 2013).

Tests used:
[1] = target: T1, Serine/threonine-protein kinase 17A (Homo sapiens) (UniProt Q9UEE5); settings: at 10 µM
T1 sequence (whole entry): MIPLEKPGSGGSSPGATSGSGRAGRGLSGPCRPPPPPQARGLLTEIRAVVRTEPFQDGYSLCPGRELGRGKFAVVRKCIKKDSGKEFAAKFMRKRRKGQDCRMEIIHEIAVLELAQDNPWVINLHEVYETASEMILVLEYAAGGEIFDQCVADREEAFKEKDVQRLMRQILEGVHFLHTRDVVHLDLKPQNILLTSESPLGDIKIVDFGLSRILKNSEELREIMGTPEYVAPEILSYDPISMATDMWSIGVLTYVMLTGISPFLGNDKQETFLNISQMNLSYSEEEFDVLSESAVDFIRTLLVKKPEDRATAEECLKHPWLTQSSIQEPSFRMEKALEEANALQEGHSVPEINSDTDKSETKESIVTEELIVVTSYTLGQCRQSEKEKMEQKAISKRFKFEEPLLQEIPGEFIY

[2] = target: T2, Dual specificity tyrosine-phosphorylation-regulated kinase 2 (Homo sapiens) (UniProt Q92630); settings: at 1 µM
T2 sequence (whole entry): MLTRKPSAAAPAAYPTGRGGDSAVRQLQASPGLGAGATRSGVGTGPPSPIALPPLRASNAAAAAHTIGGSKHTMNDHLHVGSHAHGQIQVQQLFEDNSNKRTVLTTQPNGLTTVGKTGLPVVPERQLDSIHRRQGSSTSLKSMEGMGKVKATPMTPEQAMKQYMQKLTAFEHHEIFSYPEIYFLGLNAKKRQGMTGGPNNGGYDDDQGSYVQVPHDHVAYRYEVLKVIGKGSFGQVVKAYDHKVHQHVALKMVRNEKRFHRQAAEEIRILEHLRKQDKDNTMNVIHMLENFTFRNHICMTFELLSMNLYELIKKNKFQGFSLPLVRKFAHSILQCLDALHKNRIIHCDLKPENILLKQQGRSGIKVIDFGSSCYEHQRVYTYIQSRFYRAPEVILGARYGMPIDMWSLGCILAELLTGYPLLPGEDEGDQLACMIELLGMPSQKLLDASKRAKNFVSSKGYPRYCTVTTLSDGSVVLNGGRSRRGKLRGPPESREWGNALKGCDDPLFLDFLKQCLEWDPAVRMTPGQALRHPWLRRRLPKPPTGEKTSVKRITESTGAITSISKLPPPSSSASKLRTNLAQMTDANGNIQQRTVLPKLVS

[3] = target: T2, Dual specificity tyrosine-phosphorylation-regulated kinase 2 (Homo sapiens); settings: at 10 µM
[4] = target: T3, Ephrin type-A receptor 1 (Homo sapiens) (UniProt P21709); settings: at 1 µM
T3 sequence (whole entry): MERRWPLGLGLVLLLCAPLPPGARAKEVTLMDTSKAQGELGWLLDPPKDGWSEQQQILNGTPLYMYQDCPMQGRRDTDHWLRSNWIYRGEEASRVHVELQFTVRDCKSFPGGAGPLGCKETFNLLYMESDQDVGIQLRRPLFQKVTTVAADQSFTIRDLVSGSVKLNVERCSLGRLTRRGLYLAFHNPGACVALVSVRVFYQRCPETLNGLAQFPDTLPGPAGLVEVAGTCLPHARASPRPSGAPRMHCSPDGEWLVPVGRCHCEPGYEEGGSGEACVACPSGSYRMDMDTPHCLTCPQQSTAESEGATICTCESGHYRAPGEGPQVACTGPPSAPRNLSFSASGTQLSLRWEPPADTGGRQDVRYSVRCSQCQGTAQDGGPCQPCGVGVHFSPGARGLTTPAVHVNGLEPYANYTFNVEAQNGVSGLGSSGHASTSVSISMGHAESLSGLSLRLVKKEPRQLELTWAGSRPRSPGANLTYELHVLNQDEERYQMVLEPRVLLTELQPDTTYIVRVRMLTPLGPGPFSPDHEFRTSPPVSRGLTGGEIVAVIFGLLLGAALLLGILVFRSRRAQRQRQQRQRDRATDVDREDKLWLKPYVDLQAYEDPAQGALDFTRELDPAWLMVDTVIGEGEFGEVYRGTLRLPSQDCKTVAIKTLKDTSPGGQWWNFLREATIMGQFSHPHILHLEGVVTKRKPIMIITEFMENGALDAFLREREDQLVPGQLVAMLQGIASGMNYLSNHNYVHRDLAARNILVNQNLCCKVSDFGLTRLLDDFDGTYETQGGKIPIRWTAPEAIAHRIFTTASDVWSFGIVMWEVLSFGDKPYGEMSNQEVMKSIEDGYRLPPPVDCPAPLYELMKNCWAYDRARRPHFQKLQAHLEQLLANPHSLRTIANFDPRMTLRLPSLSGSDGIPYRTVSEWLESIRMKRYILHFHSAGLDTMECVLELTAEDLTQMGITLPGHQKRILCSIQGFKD

[5] = target: T3, Ephrin type-A receptor 1 (Homo sapiens); settings: at 10 µM
[6] = target: Ephrin type-A receptor 2 (Homo sapiens) (UniProt P29317); settings: at 1 µM
Chain of Ephrin type-A receptor 2 (Homo sapiens) (P29317 whole entry): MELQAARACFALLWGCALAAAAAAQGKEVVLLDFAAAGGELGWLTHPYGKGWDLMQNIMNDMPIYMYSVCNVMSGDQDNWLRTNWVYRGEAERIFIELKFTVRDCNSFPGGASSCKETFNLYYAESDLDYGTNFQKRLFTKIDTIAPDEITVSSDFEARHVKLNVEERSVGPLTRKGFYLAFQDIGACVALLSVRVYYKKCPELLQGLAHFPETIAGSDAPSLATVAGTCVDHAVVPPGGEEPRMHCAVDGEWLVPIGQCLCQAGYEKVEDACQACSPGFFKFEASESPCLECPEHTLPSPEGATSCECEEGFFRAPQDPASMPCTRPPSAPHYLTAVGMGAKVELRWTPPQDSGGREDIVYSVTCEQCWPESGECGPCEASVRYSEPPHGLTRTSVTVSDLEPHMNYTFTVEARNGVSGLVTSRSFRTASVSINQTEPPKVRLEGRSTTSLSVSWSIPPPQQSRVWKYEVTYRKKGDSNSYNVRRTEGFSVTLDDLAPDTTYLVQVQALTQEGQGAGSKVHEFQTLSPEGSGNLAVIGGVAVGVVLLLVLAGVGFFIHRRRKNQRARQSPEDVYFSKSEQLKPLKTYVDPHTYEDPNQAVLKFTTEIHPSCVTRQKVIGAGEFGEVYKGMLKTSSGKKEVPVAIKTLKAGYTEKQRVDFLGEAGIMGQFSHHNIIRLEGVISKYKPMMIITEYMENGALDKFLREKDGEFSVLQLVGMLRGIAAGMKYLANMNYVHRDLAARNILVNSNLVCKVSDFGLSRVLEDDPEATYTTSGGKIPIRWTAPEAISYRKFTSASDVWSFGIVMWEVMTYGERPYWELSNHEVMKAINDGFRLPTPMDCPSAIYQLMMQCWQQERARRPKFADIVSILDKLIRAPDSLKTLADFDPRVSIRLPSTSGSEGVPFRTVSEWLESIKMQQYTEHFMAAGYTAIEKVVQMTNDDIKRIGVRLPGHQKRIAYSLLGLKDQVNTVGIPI

[7] = target: Ephrin type-A receptor 2 (Homo sapiens) (UniProt P29317); settings: at 10 µM
[8] = target: T4, Ephrin type-A receptor 3 (Homo sapiens) (UniProt P29320); settings: at 1 µM
T4 sequence (whole entry): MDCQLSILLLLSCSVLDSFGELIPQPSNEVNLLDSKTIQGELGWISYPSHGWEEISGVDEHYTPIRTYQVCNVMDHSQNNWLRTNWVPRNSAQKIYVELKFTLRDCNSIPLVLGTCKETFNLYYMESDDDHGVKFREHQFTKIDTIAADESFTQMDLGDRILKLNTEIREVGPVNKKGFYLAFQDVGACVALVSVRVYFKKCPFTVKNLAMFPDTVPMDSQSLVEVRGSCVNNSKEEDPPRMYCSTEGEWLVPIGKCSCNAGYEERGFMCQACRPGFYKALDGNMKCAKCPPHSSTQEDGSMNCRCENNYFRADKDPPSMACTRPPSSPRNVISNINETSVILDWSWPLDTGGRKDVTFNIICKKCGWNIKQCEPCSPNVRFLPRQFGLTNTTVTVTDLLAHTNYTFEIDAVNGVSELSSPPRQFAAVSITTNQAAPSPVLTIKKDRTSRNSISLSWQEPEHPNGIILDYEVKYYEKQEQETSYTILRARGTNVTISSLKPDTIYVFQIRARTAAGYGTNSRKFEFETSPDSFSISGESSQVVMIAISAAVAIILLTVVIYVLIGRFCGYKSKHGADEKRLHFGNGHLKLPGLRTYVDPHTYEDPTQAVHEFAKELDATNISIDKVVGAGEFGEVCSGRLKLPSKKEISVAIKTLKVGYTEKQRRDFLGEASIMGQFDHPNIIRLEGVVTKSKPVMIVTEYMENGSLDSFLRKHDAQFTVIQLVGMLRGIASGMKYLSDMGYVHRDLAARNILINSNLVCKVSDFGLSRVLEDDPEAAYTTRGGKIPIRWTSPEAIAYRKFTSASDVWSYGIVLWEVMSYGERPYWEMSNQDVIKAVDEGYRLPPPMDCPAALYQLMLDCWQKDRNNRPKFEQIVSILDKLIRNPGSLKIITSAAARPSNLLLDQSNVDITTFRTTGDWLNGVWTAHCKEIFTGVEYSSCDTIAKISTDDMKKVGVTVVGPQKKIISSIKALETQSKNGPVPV

[9] = target: T4, Ephrin type-A receptor 3 (Homo sapiens); settings: at 10 µM
[10] = target: Ephrin type-A receptor 4 (Homo sapiens) (UniProt P54764); settings: at 1 µM
Chain of Ephrin type-A receptor 4 (Homo sapiens) (P54764 whole entry): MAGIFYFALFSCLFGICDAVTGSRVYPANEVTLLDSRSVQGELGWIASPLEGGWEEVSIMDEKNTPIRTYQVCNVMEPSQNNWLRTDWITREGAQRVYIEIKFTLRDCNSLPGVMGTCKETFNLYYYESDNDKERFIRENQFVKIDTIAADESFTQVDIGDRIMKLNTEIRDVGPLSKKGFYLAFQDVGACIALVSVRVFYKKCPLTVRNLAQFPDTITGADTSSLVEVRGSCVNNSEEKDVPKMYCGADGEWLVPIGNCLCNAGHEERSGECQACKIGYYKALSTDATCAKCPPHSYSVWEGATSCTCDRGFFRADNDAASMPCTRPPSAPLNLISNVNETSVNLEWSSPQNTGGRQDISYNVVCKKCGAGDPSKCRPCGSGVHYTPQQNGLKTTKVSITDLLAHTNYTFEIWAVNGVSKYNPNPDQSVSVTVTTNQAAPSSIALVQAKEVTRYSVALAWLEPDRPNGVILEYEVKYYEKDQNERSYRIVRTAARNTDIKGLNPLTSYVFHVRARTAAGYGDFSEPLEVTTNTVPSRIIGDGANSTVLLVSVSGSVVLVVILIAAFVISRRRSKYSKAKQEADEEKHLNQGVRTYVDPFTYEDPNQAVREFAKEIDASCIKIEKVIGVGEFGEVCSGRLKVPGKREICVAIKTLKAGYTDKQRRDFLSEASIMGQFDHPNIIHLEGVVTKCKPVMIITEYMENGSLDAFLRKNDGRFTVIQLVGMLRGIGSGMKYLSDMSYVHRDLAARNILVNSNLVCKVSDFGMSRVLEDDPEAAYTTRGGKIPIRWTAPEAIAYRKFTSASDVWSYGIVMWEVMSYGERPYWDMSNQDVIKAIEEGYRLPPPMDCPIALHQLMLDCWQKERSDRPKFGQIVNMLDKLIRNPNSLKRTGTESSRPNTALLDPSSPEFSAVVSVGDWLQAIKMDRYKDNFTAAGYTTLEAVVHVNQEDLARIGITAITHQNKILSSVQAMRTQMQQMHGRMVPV

[11] = target: Ephrin type-A receptor 4 (Homo sapiens) (UniProt P54764); settings: at 10 µM
[12] = target: Ephrin type-A receptor 5 (Homo sapiens) (UniProt P54756); settings: at 1 µM
Chain of Ephrin type-A receptor 5 (Homo sapiens) (P54756 whole entry): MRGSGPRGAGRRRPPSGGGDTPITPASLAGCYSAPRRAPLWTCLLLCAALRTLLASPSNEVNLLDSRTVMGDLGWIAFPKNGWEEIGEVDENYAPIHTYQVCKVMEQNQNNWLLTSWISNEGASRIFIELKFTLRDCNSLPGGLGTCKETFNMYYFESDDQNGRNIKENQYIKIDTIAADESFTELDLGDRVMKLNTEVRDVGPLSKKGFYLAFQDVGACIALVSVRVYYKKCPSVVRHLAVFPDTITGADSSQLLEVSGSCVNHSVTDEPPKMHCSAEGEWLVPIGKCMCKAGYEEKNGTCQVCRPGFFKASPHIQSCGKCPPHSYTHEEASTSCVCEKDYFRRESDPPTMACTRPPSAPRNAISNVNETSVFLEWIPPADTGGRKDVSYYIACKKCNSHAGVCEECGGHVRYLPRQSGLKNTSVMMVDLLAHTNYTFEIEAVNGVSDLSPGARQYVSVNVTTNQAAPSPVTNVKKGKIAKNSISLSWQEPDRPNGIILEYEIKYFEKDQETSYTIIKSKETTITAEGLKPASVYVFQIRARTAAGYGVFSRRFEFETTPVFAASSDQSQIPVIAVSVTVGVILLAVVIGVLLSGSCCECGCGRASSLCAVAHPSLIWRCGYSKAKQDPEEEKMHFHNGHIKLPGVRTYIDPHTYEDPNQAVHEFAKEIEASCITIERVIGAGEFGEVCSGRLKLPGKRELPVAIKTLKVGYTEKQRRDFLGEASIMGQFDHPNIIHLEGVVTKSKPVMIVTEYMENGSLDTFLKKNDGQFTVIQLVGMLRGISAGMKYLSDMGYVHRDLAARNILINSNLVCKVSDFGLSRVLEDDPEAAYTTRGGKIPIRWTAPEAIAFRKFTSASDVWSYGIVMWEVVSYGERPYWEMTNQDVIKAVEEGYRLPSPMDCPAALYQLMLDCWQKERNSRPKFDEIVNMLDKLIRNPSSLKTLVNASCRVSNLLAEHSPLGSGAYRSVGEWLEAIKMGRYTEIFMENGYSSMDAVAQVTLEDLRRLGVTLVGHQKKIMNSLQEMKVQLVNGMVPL

[13] = target: Ephrin type-A receptor 5 (Homo sapiens) (UniProt P54756); settings: at 10 µM
[14] = target: Ephrin type-A receptor 7 (Homo sapiens) (UniProt Q15375); settings: at 1 µM
Chain of Ephrin type-A receptor 7 (Homo sapiens) (Q15375 28-998 limits assumed): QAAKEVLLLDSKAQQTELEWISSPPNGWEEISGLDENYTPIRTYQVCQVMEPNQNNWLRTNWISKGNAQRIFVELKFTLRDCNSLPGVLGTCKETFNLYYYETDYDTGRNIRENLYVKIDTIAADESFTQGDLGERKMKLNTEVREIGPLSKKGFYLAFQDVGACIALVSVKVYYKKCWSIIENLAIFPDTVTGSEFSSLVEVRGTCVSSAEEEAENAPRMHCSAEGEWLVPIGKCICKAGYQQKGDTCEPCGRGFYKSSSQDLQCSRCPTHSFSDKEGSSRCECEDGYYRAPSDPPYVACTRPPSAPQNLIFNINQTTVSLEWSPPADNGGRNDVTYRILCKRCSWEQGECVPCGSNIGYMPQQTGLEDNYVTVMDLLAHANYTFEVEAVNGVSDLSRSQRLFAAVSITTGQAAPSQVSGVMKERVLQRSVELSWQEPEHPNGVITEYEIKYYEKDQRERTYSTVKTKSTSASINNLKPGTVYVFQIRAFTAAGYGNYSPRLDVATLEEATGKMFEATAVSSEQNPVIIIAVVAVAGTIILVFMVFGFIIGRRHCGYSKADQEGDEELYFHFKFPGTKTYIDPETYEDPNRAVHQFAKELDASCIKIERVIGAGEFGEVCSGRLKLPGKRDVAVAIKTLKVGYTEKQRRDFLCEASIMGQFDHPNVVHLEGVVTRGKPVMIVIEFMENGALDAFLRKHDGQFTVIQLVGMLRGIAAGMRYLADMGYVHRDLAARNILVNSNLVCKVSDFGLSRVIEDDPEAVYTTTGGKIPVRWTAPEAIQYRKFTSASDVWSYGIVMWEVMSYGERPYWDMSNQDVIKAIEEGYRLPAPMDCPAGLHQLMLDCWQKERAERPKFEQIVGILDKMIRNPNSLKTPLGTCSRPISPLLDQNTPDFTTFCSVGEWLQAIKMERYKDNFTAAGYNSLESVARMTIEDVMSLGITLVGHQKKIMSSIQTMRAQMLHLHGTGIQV

[15] = target: Ephrin type-A receptor 7 (Homo sapiens) (UniProt Q15375); settings: at 10 µM
[16] = target: T5, Ephrin type-A receptor 8 (Homo sapiens) (UniProt P29322); settings: at 1 µM
T5 sequence (whole entry): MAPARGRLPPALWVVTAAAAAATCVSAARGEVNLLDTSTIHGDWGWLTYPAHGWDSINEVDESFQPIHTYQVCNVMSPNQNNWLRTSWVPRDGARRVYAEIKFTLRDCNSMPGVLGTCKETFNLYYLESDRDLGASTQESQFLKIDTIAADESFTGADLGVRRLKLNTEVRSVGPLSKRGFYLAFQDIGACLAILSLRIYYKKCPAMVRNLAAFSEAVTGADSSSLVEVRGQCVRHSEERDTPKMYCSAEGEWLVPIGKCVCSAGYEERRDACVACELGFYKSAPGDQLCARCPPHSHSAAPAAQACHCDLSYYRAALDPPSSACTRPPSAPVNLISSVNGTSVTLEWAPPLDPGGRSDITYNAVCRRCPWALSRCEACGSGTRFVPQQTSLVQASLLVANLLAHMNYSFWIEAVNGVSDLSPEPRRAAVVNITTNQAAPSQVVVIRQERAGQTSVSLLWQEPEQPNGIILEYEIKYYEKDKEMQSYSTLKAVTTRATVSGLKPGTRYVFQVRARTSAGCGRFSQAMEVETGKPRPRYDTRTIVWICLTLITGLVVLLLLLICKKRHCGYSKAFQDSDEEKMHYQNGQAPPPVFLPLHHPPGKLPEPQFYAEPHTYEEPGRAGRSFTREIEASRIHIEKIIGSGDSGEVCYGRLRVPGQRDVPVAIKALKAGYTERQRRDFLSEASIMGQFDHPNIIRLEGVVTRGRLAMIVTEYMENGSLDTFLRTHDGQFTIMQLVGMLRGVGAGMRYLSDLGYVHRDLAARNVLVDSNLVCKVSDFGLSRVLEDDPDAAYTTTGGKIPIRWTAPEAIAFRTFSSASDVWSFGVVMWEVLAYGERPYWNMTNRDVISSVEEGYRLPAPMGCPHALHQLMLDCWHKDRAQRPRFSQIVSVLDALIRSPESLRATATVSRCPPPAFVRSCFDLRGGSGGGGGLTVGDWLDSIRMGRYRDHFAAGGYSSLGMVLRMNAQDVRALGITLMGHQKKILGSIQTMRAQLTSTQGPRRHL

[17] = target: T5, Ephrin type-A receptor 8 (Homo sapiens); settings: at 10 µM
[18] = target: T6, Ephrin type-B receptor 1 (Homo sapiens) (UniProt P54762); settings: at 1 µM
T6 sequence (whole entry): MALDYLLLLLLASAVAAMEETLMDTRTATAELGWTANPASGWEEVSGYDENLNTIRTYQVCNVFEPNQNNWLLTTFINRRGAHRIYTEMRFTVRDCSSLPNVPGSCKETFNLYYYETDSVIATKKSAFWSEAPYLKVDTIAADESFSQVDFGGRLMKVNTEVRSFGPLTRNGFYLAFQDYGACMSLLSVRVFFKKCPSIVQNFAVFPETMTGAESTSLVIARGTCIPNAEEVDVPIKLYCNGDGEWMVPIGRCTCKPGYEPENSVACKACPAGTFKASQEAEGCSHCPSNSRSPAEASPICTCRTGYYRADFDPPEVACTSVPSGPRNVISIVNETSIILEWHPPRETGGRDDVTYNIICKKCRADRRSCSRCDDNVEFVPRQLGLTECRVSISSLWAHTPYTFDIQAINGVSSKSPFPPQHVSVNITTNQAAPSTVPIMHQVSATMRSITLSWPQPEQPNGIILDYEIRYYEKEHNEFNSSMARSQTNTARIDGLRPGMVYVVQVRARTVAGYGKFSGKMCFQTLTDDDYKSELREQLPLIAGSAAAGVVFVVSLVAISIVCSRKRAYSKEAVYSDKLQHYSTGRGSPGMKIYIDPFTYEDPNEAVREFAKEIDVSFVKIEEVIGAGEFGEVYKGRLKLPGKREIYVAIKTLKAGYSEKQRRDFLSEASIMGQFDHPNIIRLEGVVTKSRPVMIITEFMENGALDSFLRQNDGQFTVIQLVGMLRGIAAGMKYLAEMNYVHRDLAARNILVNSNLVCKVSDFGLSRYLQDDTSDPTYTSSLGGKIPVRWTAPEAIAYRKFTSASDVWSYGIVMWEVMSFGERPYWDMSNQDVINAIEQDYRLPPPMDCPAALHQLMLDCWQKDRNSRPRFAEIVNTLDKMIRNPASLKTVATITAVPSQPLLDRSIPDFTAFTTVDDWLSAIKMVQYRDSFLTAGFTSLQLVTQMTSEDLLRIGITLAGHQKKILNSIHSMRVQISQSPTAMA

SMILES	residual activity [1] [%]	residual activity [2] [%]	residual activity [3] [%]	residual activity [4] [%]	residual activity [5] [%]	residual activity [6] [%]	residual activity [7] [%]	residual activity [8] [%]	residual activity [9] [%]	residual activity [10] [%]	residual activity [11] [%]	residual activity [12] [%]	residual activity [13] [%]	residual activity [14] [%]	residual activity [15] [%]	residual activity [16] [%]	residual activity [17] [%]	residual activity [18] [%]
O=c1c2ccccc2[nH]c(=S)n1CCN1CCC(=C(c2ccc(F)cc2)c2ccc(F)cc2)CC1	90	102	96	95	89	116	100	109	96	112	100	110	92	106	92	115	111	90
CC(=O)O/N=C1\C(=C2\C(=O)Nc3cc(Br)ccc32)Nc2ccccc21	31	96	92	84	71	92	59	74	38	112	84	99	47	100	79	84	77	86
